Results: PubChem BioAssay AID1778 (Sanford-Burnham Center for Chemical Genomics, 2009)
About 260 (0.09%) of roughly 290,000 compounds were called active. No stated cut-off is given here; in the data, active means inhibition above about 50%; inactive means the rest. The list comes from a sample in which actives are over-represented; it also holds similar structures and randomly drawn compounds. Measured potencies and affinities stand elsewhere.

The molecules below were run against Kappa-type opioid receptor (Homo sapiens) (UniProt P41145) (assay: KOR antagonists, beta-arrestin recruitment, cell-based, luminescence, uHTS (AID 1778)). Details: antagonist mode, hits give high values; at 10 µM unless noted.
Sequence of Kappa-type opioid receptor (Homo sapiens) (P41145 whole entry, looked up): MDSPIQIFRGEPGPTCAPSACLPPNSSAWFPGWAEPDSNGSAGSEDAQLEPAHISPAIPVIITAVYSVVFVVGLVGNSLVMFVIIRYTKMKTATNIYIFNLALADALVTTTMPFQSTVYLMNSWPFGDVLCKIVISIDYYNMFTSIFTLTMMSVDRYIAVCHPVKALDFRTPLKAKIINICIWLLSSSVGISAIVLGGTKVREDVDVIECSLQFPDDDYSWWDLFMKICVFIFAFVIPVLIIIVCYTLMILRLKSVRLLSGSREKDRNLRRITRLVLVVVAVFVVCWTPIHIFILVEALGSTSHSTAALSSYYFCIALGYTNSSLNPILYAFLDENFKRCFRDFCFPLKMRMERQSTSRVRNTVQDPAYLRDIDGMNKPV

| Compound | inhibition |
| --- | --- |
| COc1cccc(C(=O)Oc2cc(C)[nH]c(=O)c2[N+](=O)[O-])c1OC | 6.3% (inactive) |
| O=C(c1ccc(-c2ccccc2)cc1)c1ccc([N+](=O)[O-])cc1 | -69.2% (inactive) |
| N/C(=N\OC(=O)c1ccc2c(c1)OCO2)c1cccnc1 | -2.2% [at 20 µM] (inactive) |
| CCn1c(CNC(=O)c2ccco2)nnc1SCC(=O)Nc1cc(C(F)(F)F)ccc1Cl | 1.4% (inactive) |
| CCOC(=O)N1CCN(C(=O)COc2cccc3c2CCN(Cc2cccc(C)c2)C3=O)CC1 | 8% (inactive) |
| COc1ccc(CCN2C(=O)C(Oc3ccccc3)C2c2ccc3c(c2)OCO3)cc1 (stereo not drawn) | -53.4% (inactive) |
| O=C(NCc1ccco1)C(=O)c1cn(CC(=O)N2CCCC2)c2ccccc12 | -7.4% (inactive) |
| CC(=O)c1cc2c(ccc3ccccc32)oc1=O | -8.6% (inactive) |
| CCOc1cc(/C=N/NC(=O)C(=O)NCCCOC(C)C)cc(Br)c1O | 4.9% (inactive) |
| COC(=O)c1c(NC(=O)CN2CCN(c3ncccn3)CC2)sc(C(N)=O)c1C | -4.1% (inactive) |
| COc1cccc(CNC(=O)C2CCC(CNS(=O)(=O)c3cccc4cccnc34)CC2)c1 (stereo not drawn) | 27.1% (inactive) |
| COc1ccc(C(=O)Nc2ccc(S(=O)(=O)Nc3nccnc3OC)cc2)cc1 | -19% (inactive) |
| COc1ccc(C(=O)N/N=C(\C)CC(=O)Nc2ccccn2)cc1OC | 3.4% (inactive) |
| CC1CN(C(=S)SCC(=O)c2ccc(Cl)cc2)CC(C)O1 (stereo not drawn) | 21.8% (inactive) |
| CCC(=O)N1CC2(CC(c3cccc(NC(=O)COc4ccc(Cl)cc4)c3)=NO2)C[C@@H]1C(N)=O (stereo partly drawn) | 8.3% (inactive) |
| COc1cccc(N=Nc2ccc(O)c3ncccc23)c1 | 62.9% (active) |
| Cc1ccc(N=Nc2ccc3ccccc3c2O)cc1 | 15.6% [at 20 µM] (inactive) |
| CC(=O)c1cc(-c2ccccc2)[nH]c1N1CCOCC1 | -10.8% (inactive) |
| O=C1C(=O)N(CCCn2ccnc2)C(c2ccc(Br)cc2)/C1=C(\O)c1ccc2c(c1)OCCO2 (stereo not drawn) | -11.2% (inactive) |
| O=C(Nc1ccccc1)c1ccc(Nc2c([N+](=O)[O-])cc([N+](=O)[O-])c3ccccc23)cc1 | 20.1% (inactive) |
| Nc1nc(NC(=O)c2cccs2)nn1-c1ccccc1 | -23% (inactive) |
| COc1cccc(N2C(=O)CC(N3CCN(c4ccc([N+](=O)[O-])cc4)CC3)C2=O)c1 (stereo not drawn) | -48.1% [at 20 µM] (inactive) |
| O=C(O)/C(=C/c1ccco1)c1ccccc1 | -9.6% (inactive) |
| COc1ccc(NC(=O)/C(Cl)=C(/Cl)S(=O)(=O)Cc2ccccc2)cn1 | 58.9% (inactive) |
| Cc1ccc(S(=O)(=O)N(Cc2cc3ccc(C)cc3[nH]c2=O)c2ccccc2)cc1 | 17.5% (inactive) |
| O=C(Nc1nnc(-c2ccco2)o1)c1ccc2ccccc2c1 | 89.7% (active) |
| Cc1cc([N+](=O)[O-])nn1CC(=O)NCCc1c[nH]c2ccccc12 | 4.9% (inactive) |

| Compound | inhibition |
| --- | --- |
| O=C(Nc1ccc(S(=O)(=O)Nc2ncccn2)cc1)c1ccc(S(=O)(=O)N2CCCC2)cc1 | 34.1% (inactive) |
| COc1ccc(/C=C/c2ccc3c(Br)ccc(O)c3n2)cc1 | 0.3% (inactive) |
| COc1ccc(OC)c(-n2c(SCC(C)=O)nnc2-c2cccc(S(=O)(=O)N(C)C)c2)c1 | 21.3% (inactive) |
| Oc1c(N=Nc2ccc(F)cc2)ccc2ccccc12 | 7.2% [at 20 µM] (inactive) |
| N#CC(=C1N=c2ccccc2=N1)c1c(O)[nH]c2ccccc12 | -33.6% (inactive) |
| O=C(OCn1ncc(Br)c(Br)c1=O)c1c(F)cccc1F | 28% (inactive) |
| COc1ccc(C2(NC(C)=O)CCN(C(=O)c3cccs3)CC2)cc1 | -9.8% (inactive) |
| Cc1ccc(NC(=S)NCCCN2CCOCC2)cc1C | 50% (active) |
| COc1ccc(C(=O)Nc2ccccc2C(=O)N/N=C/c2ccncc2)cc1OC | -18.4% (inactive) |
| Cn1cccc1CNC(=S)Nc1ccccc1Cl | 28.1% (inactive) |
| O=C(CN1C(=O)S/C(=C\c2ccc(F)cc2)C1=O)NCCCn1ccnc1 | 1.3% (inactive) |
| O=S(=O)(Nc1ccccc1O)c1cccc2cccnc12 | 9.3% (inactive) |
| O=[N+]([O-])c1ccc(Nc2ccccc2O)c2nonc12 | 10.2% [at 20 µM] (inactive) |
| COc1cc(C=O)ccc1OCCSc1ccc(Cl)cc1 | 16.4% (inactive) |
| N#C/C(=C\c1ccco1)C(=O)Nn1cnnc1 | 1% (inactive) |
| Cc1ccn2c(CNCCCn3cccn3)c(C(=O)N3CCCCCC3)nc2c1 | 13.8% [at 20 µM] (inactive) |
| N=C1C(c2nc3ccccc3s2)=C(O)CN1CCCO | 5.8% (inactive) |
| CC(=O)OCCCNc1cc(Sc2nc3ccccc3s2)c2nonc2c1[N+](=O)[O-] | -22.9% (inactive) |
| COc1ccc(C(=O)/C=C/C(=O)N(Cc2ccccc2)C(C(=O)NC2CCCCC2)c2ccncc2)c(O)c1 (stereo not drawn) | 9.1% (inactive) |
| COC(=O)c1cc(C(=O)NCC2CCCCC2)cc([N+](=O)[O-])c1 | 7.5% (inactive) |
| O=C(NCc1ccccn1)C(=O)NN=C1CCCCCCCCCCC1 | -9.2% [at 20 µM] (inactive) |
| Cc1cc(C)cc(N2C(N)=NC(N)=NC2c2ccccc2F)c1 (stereo not drawn) | 1.5% (inactive) |
| COCC1CCN(C(=O)c2cc(COc3ccc(-n4cncn4)cc3)on2)C1 (stereo not drawn) | -15.5% (inactive) |
| CN(C)c1ccc(P(=O)(Nc2cccc(C(F)(F)F)c2)N2CCOCC2)c(NC(=O)c2cccs2)c1 (stereo not drawn) | 41.3% (inactive) |
| O=C(Nc1cccc(F)c1)N1CC=C(n2c(=O)[nH]c3ccccc32)CC1 | 46.2% (inactive) |
| O=C(N/N=C/c1cc2cc3c(cc2nc1Cl)OCO3)c1ccncc1 | -14.5% (inactive) |
